Results reported in ChEMBL document CHEMBL1157539, “Thousands of chemical starting points for antimalarial lead identification” (Nature, 2010).

How the values were obtained:
Type in all cases: functional
Plasmodium falciparum [1] = experiment: GSK_TCMDC: Inhibition of Plasmodium falciparum 3D7 in whole red blood cells, using parasite LDH activity as an index of growth. Test compounds present at 2uM
Plasmodium falciparum [2] = experiment: GSK_TCMDC: Inhibition of Plasmodium falciparum Dd2 in whole red blood cells, using parasite LDH activity as an index of growth. Test compounds present at 2uM
HepG2 = experiment: GSK_TCMDC: Percent inhibition of human HepG2 cell line. Test compounds present at 10uM.

| SMILES | Inhibition (Plasmodium falciparum [1]) [%] | Inhibition (Plasmodium falciparum [2]) [%] | Inhibition (HepG2) [%] |
| --- | --- | --- | --- |
| Cc1cc(NC(=O)NCCN2CCC(NC(=O)c3ccc(Cl)cc3)CC2)c2ccccc2n1 | 90 | 54 | 0 |
| COc1cc(Cc2cnc(N)nc2N)cc(OCCCCCC(=O)O)c1OC.Cl | 95 | 2 | 0 |
| CCN(CC)CCCC(C)Nc1ccnc2[nH]c3ccccc3c12 (stereo unspecified) | 82 | 38 | 0 |
| CN(CCC(CCN1CCC(c2c[nH]c3ccccc23)CC1)c1ccccc1)C(=O)Nc1ccc(Cl)c(Cl)c1 (stereo unspecified) | 91 | 21 | 50 |
| COc1cc(OC)c2c(C)cc(NCCCn3ccnc3)nc2c1 | 100 | 22 | 6 |
| CNC(=O)c1cc(Nc2nnc(-c3ccc(C)c(S(=O)(=O)NC4CCCCC4)c3)c3ccccc23)ccc1OC | 87 | 61 | 0 |
| Cc1cc(C2CCN(CCCCNC(=O)c3ccc(-c4ccc(C(F)(F)F)cc4)cc3)CC2)c(C)cc1OCCOC1CCCCO1 (stereo unspecified) | 95 | 5 | 30 |
| COc1cccc(CCN(Cc2ccccc2-c2ccc(CNC3CC(C)(C)NC(C)(C)C3)cc2)C(=O)NC2CCCCC2)c1.Cl | 100 | 99 | 97 |
| Cc1ccc(-c2nn3c(O)c4c(nc3c2C)CCCC4)cc1 | 97 | 87 | 16 |
| COc1ccc(CNC2CCN(C)CC2)cc1-c1ccc(S(=O)(=O)NC2CCC2)cc1.O=C(O)C(F)(F)F | 98 | 76 | 58 |
| O=C(Nc1ccc(-c2ccc(CN3CCNCC3)cc2)cc1)c1cccc(Cl)c1.O=C(O)C(F)(F)F | 91 | 16 | 58 |
| O=C(/C=C/c1ccc(Cl)c(Cl)c1)N1CCN(C(=O)Nc2ccc(C(F)(F)F)cc2)CC1 | 98 | 100 | 47 |
| CCOc1c(Br)cc(Cl)cc1CNCCCNc1nc2ccccc2[nH]1.Cl | 98 | 3 | 27 |
| COc1ccc(CN(C)CCCc2ccc(NC(=O)Cc3ccc4nc(-c5ccccc5)ccc4c3)cc2)cc1OC | 98 | 0 | 10 |
| Cc1ccccc1Nc1nc(NCCCO)c2ccccc2n1.Cl | 83 | 50 | 0 |
| Cc1ccccc1N1CCN(c2ccc(C(=O)NC(C)C)cn2)CC1.O=C(O)C(F)(F)F | 89 | 91 | 13 |
| O=C(O)C(F)(F)F.c1ccc2c(c1)CN(Cc1cc3ccccc3[nH]1)CC1(CCN(Cc3c[nH]c4cnccc34)CC1)O2 | 100 | 62 | 27 |
| COc1ccc(C=Cc2ccc(-c3c(C)[nH]c(C)c(Cl)c3=O)cc2)cc1OC | 97 | 96 | 12 |
| CC(C)C(C(=O)n1ncc2c3c(N)nc(N)nc3ccc21)C(C)C | 98 | 8 | 67 |
| COc1ccc(CCN(C)CCCCc2ccc(NC(=O)c3cccc4c(=O)c5cc(F)ccc5sc34)cc2)cc1OC | 96 | 49 | 98 |
| Cc1ccc(C(=O)Nc2ccc(Nc3ccnc4cc(-c5ccncc5)ccc34)cc2O)cc1 | 97 | 100 | 14 |

| SMILES | Inhibition (Plasmodium falciparum [1]) [%] | Inhibition (Plasmodium falciparum [2]) [%] | Inhibition (HepG2) [%] |
| --- | --- | --- | --- |
| COc1ccc(NC(=O)CCNc2cc(C)nc(NCCOc3ccccc3)n2)cc1.O=C(O)C(F)(F)F | 96 | 2 | 0 |
| CC1(C)N=C(N)N=C(N)N1OCc1ccc2ccccc2c1 | 94 | 97 | 65 |
| O=C(Nc1ccc(-c2nc3ccccc3[nH]2)cc1)c1ccc(N2CCOCC2)c([N+](=O)[O-])c1 | 100 | 28 | 47 |
| CC1CN(c2ccc(C(=O)NCC3CC3)cc2NC(=O)OCc2ccccc2)CC(C)O1.O=C(O)C(F)(F)F (stereo unspecified) | 91 | 76 | 0 |
| C[C@@H](C(=O)N1CCOCC1)N1CC[C@H](NS(=O)(=O)c2ccc3ccnc(N)c3c2)C1=O.O=CO | 84 | 61 | 0 |
| CCOc1cc(C(=O)NCCN2CCCCC2)ccc1-c1nc2cc(Cl)ccc2[nH]1 | 99 | 8 | 4 |
| CS(=O)(=O)CCNCc1nc(-c2ccc3c(Nc4ccc(Oc5ccccn5)cc4)ccnc3c2)cs1 | 100 | 89 | 9 |
| CN(C)CCN(C)Cc1ccc(-c2ccc3c(Nc4ccc(Oc5ccccc5)cc4)ccnc3c2)o1 | 100 | 100 | 5 |
| Cc1cc(NCCc2ccc(O)cc2)nc(NCC(c2ccccc2)c2ccccc2)n1 | 100 | 77 | 22 |
| Cl.Cl.N=C(N)Nc1ccc(Cc2ccc(NC(=N)N)cc2)cc1 | 93 | 94 | 35 |
| O=C(/C=C/c1ccc(Cl)c(Cl)c1)NCCCCCN1CCC(NC(=O)Nc2cc(Cl)nc(Cl)c2)CC1 | 100 | 2 | 4 |
| CCCc1cc(Cc2cnc(N)nc2N)cc(OCCCCCC(=O)O)c1OC.Cl | 95 | 2 | 8 |
| Cc1cccc2nc(-c3ccc(-c4ccc(CN5CCC(C(N)=O)CC5)cc4)cc3)[nH]c12.O=C(O)C(F)(F)F | 91 | 32 | 8 |
| O=C(Nc1ccc(-c2cccc(-c3nc4ccccc4[nH]3)c2)cc1)Nc1ccc(Cl)c(Cl)c1 | 100 | 80 | 61 |
| COCCNCc1ccc(-c2cccc(CNC3CCN(Cc4ccccc4)CC3)c2)cc1.O=C(O)C(F)(F)F | 100 | 100 | 30 |
| CC(C)(CNCc1ccc(F)c(F)c1)c1nc(-c2ccc(Cl)c(O)c2)c(-c2ccncc2)[nH]1.Cl | 100 | 89 | 74 |
| COc1ccc(NC(=O)NC2CCN(c3ccnc4ccccc34)C2)cc1.O=C(O)C(F)(F)F (stereo unspecified) | 94 | 0 | 3 |
| CCCCN(CCCC)C(=N)c1cccc2c1CCCC2.Cl | 95 | 9 | 11 |
| O=C(Nc1ccc(OC2CCN(Cc3ccsc3)CC2)c(Cl)c1)c1cccs1.O=C(O)C(F)(F)F | 94 | 93 | 16 |
| O=C(Nc1cc(C(F)(F)F)cc(C(F)(F)F)c1)c1cc(C(F)(F)F)cc(C(F)(F)F)c1 | 100 | 86 | 21 |
| CC(=O)C1=NN(c2ccc(Cl)cc2)C(c2cccs2)N1c1ccccc1 (stereo unspecified) | 88 | 70 | 0 |

| SMILES | Inhibition (Plasmodium falciparum [1]) [%] | Inhibition (Plasmodium falciparum [2]) [%] | Inhibition (HepG2) [%] |
| --- | --- | --- | --- |
| O=C(Nc1cc(Oc2ccc(O)cc2)cc([N+](=O)[O-])c1)c1cc(-c2ccc(F)cc2)no1 | 88 | 37 | 61 |
| CCCc1c(C(=O)OCC)c2cc(O)ccc2n1-c1ccc(OC)cc1 | 100 | 99 | 0 |
| CC(C)(C)c1cc(C(=O)Nc2ccc(C(=N)N)cc2)c(O)c(C(C)(C)C)c1.O=C(O)C(F)(F)F | 100 | 88 | 4 |
| Br.CC1(C)NC(N)=NC(=N)N1OCCCOc1cccc(Cl)c1 | 95 | 95 | 65 |
| CN(C)CCC=C1c2ccccc2Sc2c(O)cc(Cl)cc21.O=C(O)/C=C\C(=O)O | 100 | 80 | 8 |
| O=C(NCCN1CCCC1)c1cccc(-c2ccc(-c3nc4ccccc4[nH]3)cc2)c1 | 100 | 36 | 20 |
| CN(C)CCCNCc1ccc(-c2ccc(CNCCOc3ccccc3)cc2)cc1.O=C(O)C(F)(F)F | 100 | 53 | 27 |
| CC(=O)c1sc(Cc2nc3ccccc3s2)nc1C | 94 | 88 | 0 |
| CCNc1cc(C(=O)N[C@@H](Cc2ccccc2)[C@H](O)CNCCc2cc(OC)cc(OC)c2)cc(N2CCCCS2(=O)=O)c1.Cl | 89 | 28 | 3 |
| CCCc1cn2c3c(cc(C(=O)N[C@@H](Cc4ccccc4)[C@H](O)CNC4CCOCC4)cc13)N(CC)S(=O)(=O)CC2.O=CO | 97 | 98 | 2 |
| Cc1[nH]c(C)c(-c2ccc(-c3ccc(Cl)cc3)nc2)c(=O)c1Br | 97 | 96 | 21 |
| COc1ccc(CC(=O)Nc2ccc(Nc3nc(C)cc(N4CCCC4)n3)cc2)cc1 | 100 | 65 | 56 |
| CCCN(C(=O)c1ccccc1C)c1nnc(-c2cccc(C)c2)s1 | 91 | 67 | 8 |
| CCC1N=C(N)N=C(N)N1OCc1cccc2ccccc12 (stereo unspecified) | 93 | 1 | 66 |
| COc1cccc(CNC[C@@H](O)[C@H](Cc2ccccc2)NC(=O)c2cc(OC(C)C)cc(N3CCCCS3(=O)=O)c2)c1.Cl | 95 | 49 | 8 |
| COc1ccc(Nc2nc(N/N=C/c3cc(Br)ccc3O)nc(Nc3ccc([N+](=O)[O-])cc3)n2)cc1 | 97 | 37 | 27 |
| Cc1ccccc1C1CCN(C2CCC(NC(=O)c3cc(-c4ccccc4)oc3C)CC2)CC1 (stereo unspecified) | 100 | 32 | 46 |
| COc1ccc2nccc([C@@H](O)CN3CCC(NCCOc4cc(F)cc(F)c4)CC3)c2c1.O=C(O)C(=O)O | 100 | 86 | 10 |
| C#CCOc1ccc2ccccc2c1CNCCCCCCNCc1c(OCC#C)ccc2ccccc12.CS(=O)(=O)O | 100 | 98 | 100 |
| CN1CCN(c2cc(NC(=O)c3ccc(-c4ccc(C#N)cc4)cc3)ccc2Cl)CC1 | 100 | 94 | 29 |
